# An excerpt weighted towards active compounds, which were near 9.1% of everything screened.
# mHtt clearance: clearance of mutant huntingtin inclusions, primary screen, imaging, HeLa Exon1htt(103Q)mCFP, confocal imaging; aggregate imaging; zero = plate's median compound well; inhibition, % at 1.5 µM; actives 0.42% (n = 47,000); AID 853, 2007;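 active = inhibition of aggregate fluorescence above about 70%, also judged a hit by eye on the cell image, limit read from the data, passing the limit was not always enough; inconclusive = no rule stated for this call; inactive = not judged a hit on image review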;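 note: cells exposed to compound for three days before fixation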
# D1 mod: D1 CRE-luciferase signal change, two-sided – cell-based, HEK293 D1, dopamine EC30, D1 allosteric modulator project, primary screen; D(1A) dopamine receptor (Homo sapiens), P21728; dopamine EC30 potentiation; actives deviate in either direction; B-score at 10 µM; actives 5.9% (n = 58,000); AID 641, 2007;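 active = luminescence count or its row- and column-corrected plate score outside the 99.7% band of the plate's sample wells, on either side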
# M1 antagonist: antagonists of rat M1 muscarinic receptor; AID 628, 2007; actives 3.4% (n = 64,000); B-score at 10 µM; CHO-M1 cells, Fluo-4 calcium, ACh EC80 antagonist mode; active compounds read low; Muscarinic acetylcholine receptor M1 (Rattus norvegicus), P08482;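 active = calcium fluorescence response, raw or row-and-column corrected B-score, differing from the plate sample mean either way at a set confidence level, mostly lower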
# M1 ag: M1 muscarinic receptor agonists, primary screen, CHO-M1 cells, Fluo-4 calcium, agonist mode | Fluo-4 calcium fluorescence; active compounds read high | B-score at 10 µM | actives 3% (n = 64,000) | Muscarinic acetylcholine receptor M1;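 active = fluorescence rise, raw or as B-score row- and column-corrected plate score, outside the 99.7% band of its plate's samples, either direction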
# M1 ag confirm: rat M1 muscarinic receptor agonists, confirmation, CHO-M1 cells, Fluo-4 calcium, duplicate retest; shares compounds with M1 ag; Fluo-4 calcium fluorescence, agonist mode; actives lie on both sides; fluorescence change (max-min) at 10 µM; actives 19% (n = 1,700); AID 1488, 2009;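 active = fluorescence change differs from the solvent-only DMSO control mean at a set confidence level in both duplicate runs; inconclusive = differs from solvent-only control mean in just one of two runs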;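 note: an EC20 dose of acetylcholine follows compound addition during the same imaging run; raw fluorescence intensity difference in instrument units with no normalization to controls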
# M4 agonist ctr: agonist activity at rat M4 receptor, confirmation, counter-screen for M1 allosteric modulator project, cell-based, agonist mode. shares compounds with M1 ag. CHO M4/Gqi5 cells, Fluo-4 calcium fluorescence; actives lie on both sides. fluorescence change (max-min) at 10 µM. actives 9% (n = 1,700);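 active = fluorescence change differing from the plate's solvent-only control wells at 99.7% confidence in both duplicates, whether higher or lower; inconclusive = differs from solvent controls in only one of two duplicates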
# Target sequence (P08485 whole entry, looked up): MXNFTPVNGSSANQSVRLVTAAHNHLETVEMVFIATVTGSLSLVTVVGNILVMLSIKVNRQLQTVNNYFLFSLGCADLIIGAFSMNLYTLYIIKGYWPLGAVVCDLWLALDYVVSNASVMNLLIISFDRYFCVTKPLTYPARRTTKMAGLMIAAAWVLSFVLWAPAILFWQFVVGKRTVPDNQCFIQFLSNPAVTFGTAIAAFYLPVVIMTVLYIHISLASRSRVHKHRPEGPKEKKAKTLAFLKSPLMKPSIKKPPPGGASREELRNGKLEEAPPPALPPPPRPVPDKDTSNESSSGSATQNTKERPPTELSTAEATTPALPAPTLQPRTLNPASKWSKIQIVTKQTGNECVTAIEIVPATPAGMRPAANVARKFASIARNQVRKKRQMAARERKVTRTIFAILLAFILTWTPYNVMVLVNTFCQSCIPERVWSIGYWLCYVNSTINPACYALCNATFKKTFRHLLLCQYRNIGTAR
# * = called active by the depositor; i = inactive; ? = inconclusive; nt = no result shown.
SMILES,mHtt clearance,D1 mod,M1 antagonist,M1 ag,M1 ag confirm,M4 agonist ctr
COc1ccc(C2C=C(c3ccccc3)Nc3nc(CCCO)nn32)cc1 (configuration not stated),nt,-0.302,0.059,9.26*,71.9*,37.1
Cc1ccc(S(=O)(=O)N2CCC(C(=O)NCCCOC(C)C)CC2)cc1,12.8,nt,nt,nt,nt,nt
CC(c1nc2ccccc2o1)N1C(=O)c2ccccc2C1=O (configuration not stated),36.5,nt,nt,nt,nt,nt
Cc1ccc(N2C(=O)[C@@H]3C(c4ccc(F)cc4)=NO[C@@H]3C2=O)cc1,nt,0.0524,-0.368,6.65*,?,-34.6
O=C(CN1CCN(c2ccccc2)CC1)Nc1ccc(-n2cnnn2)cc1,-70.7,-0.386,-0.439,51.1*,1.11,-36.2
Cc1ccc(OCC(=O)Nc2ccc(-c3nc4ncccc4o3)cc2)c(C)c1,nt,0.407,-1.18,3.35*,?,-48.7
COc1cccc(NC(=O)c2oc3ccccc3c2NC(=O)c2ccc3c(c2)OCO3)c1,nt,0.84,0.174,-0.312,nt,nt
CCn1c(CCn2ccnc2C)n[nH]c1=S,31.8,0.0973,-7.26*,52.8*,225*,?
CCOn1c(=O)c(-c2cc3ccccc3o2)[n+]([O-])c2ccccc21,nt,2.4,-0.137,22.9*,22.9,-13
COc1ccc(-c2nc(C(N)=O)c3[nH]c(=O)n(-c4ccccc4OC)c3n2)c(OC)c1,nt,1.11,1.08,-0.871,nt,nt
O=C(O)[C@H](Cc1ccccc1)NC(=O)N1CCOCC1,nt,0.0669,1.1,0.0593,nt,nt
Oc1ccc2cccnc2c1,-50.4,-0.984,-0.00701,14.8*,112*,45.8
O=C(OCC(=O)N1CCN(C(=O)c2ccco2)CC1)c1cc(-c2ccco2)nc2ccccc12,6.0,nt,nt,nt,nt,nt
COC(=O)c1ccc2c(=O)sc(N3CCC(C(N)=O)CC3)nc2c1,-32.9,0.563,0.361,23.8*,132*,136*
Cc1ccc(S(=O)(=O)N2CCN(S(=O)(=O)c3ccc(C)cc3)C2)cc1,-59.2,nt,nt,nt,nt,nt
COc1ccc(S(=O)(=O)Nc2cc(C)c(O)cc2C(C)C)cc1,-37.0,-1.3,0.35,4.66*,-11.3,-47.5
OCCCc1nc2n(n1)C(c1ccccc1)C=C(c1ccccc1)N2 (configuration not stated),nt,-0.00429,-0.191,12.2*,74.3*,15.6
CCCC(c1nnnn1Cc1ccccc1)N1CCN(c2ccccc2OC)CC1 (configuration not stated),6.0,-0.00959,-0.757,7.05*,-14.9,-36.1
CCOC(=O)COc1ccc(S(=O)(=O)NCc2ccncc2)cc1,8.0,0.128,-2.41,7.56*,-6.93,?
CCO/C(C)=N/n1c2nc3ccccc3nc2c2c(=O)n(C3CCCC3)c(C)nc21,-9.2,2.25,-0.502,9.43*,?,-41
COc1ccccc1C(=O)Nc1cccc(-c2cn3ccsc3n2)c1,nt,-1.42,0.251,4.69*,?,-40.3
N#CC1=C(N)Oc2n[nH]c(-c3cccs3)c2C1c1ccco1 (configuration not stated),8.6,1.51,-0.169,37.3*,138*,115*
NC(=O)C1CCCNC1 (configuration not stated),nt,0.694,-0.077,0.403,nt,nt
CCNC(=O)NC(=O)COC(=O)c1ccccc1SCC(=O)NC(=O)NCC,nt,-1.65,0.872,0.59,nt,nt
Cc1cc(C)c(S(=O)(=O)NCc2cn3c(C)csc3n2)cc1C,nt,0.00263,-0.43,-0.0806,nt,nt
SMILES,mHtt clearance,D1 mod,M1 antagonist,M1 ag,M1 ag confirm,M4 agonist ctr
COc1ccccc1N(CC(=O)N1CCCCCC1)S(C)(=O)=O,nt,-0.00361,0.2,-0.0043,nt,nt
CCn1c(SCC(=O)N2CCOCC2)nc2oc3c(Cl)cc(Cl)cc3c(=O)c2c1=O,37.0,-2.48,-0.778,4.36*,5.61,4.98
Cc1ccccc1NC(=O)CSc1nc(N)c(C#N)c(-c2cccs2)c1C#N,-0.1,3.35,0.391,-0.642,nt,nt
O=C1CC(Cc2ccccc2)C(=O)N1CCc1ccc2c(c1)OCO2 (configuration not stated),nt,-0.681,-0.271,0.0201,nt,nt
CCN=C1SC(C(=O)NCCc2ccccc2)CC(=O)N1CC (configuration not stated),nt,1.16,-1.15,4.75*,?,-25.9
CSc1ncccc1C(=O)OCc1ccccc1,nt,nt,-0.976,0.581,nt,nt
O=C(CSc1nnc(CNC(=O)c2cccs2)o1)Nc1cccc(C(F)(F)F)c1,46.6,0.805,-0.165,-0.193,nt,nt
Brc1ccccc1OCCCCCN1CCCC1,-0.2,nt,nt,nt,nt,nt
O=C(CCc1ccccc1)Nc1cc(Cl)ccc1O,5.4,-0.922,nt,nt,nt,nt
O=C(COC(=O)c1cc2ccccc2o1)c1ccccc1,nt,0.0725,0.00615,0.721,nt,nt
Cc1nnc(N2CCCCC2)c2ccccc12,nt,nt,0.0961,1.47,nt,nt
CC1CCC2(CC1)C(Nc1cccc(Cl)c1)=NC(=S)N2CC#N (configuration not stated),8.7,nt,nt,nt,nt,nt
CC(=O)Nc1nc2n(n1)C(c1ccc(F)cc1)C=C(c1ccccc1)N2 (configuration not stated),41.0,1.98,-0.308,7.63*,119*,92.6*
Cc1ccc2c(c1)nnn2C1CCN(CC(=O)Nc2ccccc2N2CCOCC2)CC1,3.3,-0.218,-0.0469,2.91*,-11.6,-5.69
CCN(CC)C(=O)C(C)OC(=O)c1ccc(O)cc1 (configuration not stated),nt,-0.729,nt,nt,nt,nt
O=C1CC(C2CCCO2)C(=O)N1c1cccc(Cl)c1 (configuration not stated),nt,-0.536,0.431,-0.269,nt,nt
COc1cccc(OCCSc2nnc3sc4ccccc4n23)c1,28.5,0.26,0.0223,0.0382,nt,nt
Cc1cc(C(=O)CSc2nnc(Nc3ccccc3)s2)c(C)n1CC1CCCO1 (configuration not stated),nt,-0.476,-0.205,-0.311,nt,nt
COCCNC(=O)c1ccc2c(c1)nc(C)n2-c1cc(OC)c(OC)c(OC)c1,65.3,0.35,0.888,0.308,nt,nt
COc1ccc(C2C=C(c3cccs3)Nc3nc(CCCO)nn32)cc1 (configuration not stated),18.3,0.0843,-17.8*,288*,2868*,2408*
CCOC(=O)c1nc(N2CCN(C(=O)OCC)CC2)c2c3c(sc2n1)CCCC3,33.5,nt,-0.449,9.16*,?,-63.3
COCCNC(=O)CCCCCNS(=O)(=O)c1ccc(C)cc1,1.9,-0.867,0.893,0.422,nt,nt
CC(N=c1ccccn1C(=O)Nc1ccc(Cl)cc1)c1ccco1 (configuration not stated),16.0,-2.44,-0.945,4.03*,-30.2*,?

# From PubChem
